Screens from PubChem BioAssay.
The full list was thinned out, with hits kept by preference.
ID4 SMM: binders of human ID4 protein; P47928; small molecule microarray, Flag-ID4 binding, fluorescence F/B; calls only; 31,000 tested, 1.2% active; call rule not given here;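 also: a binder raises fluorescence above local background on the spot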
Target sequence (P47928 whole entry, looked up): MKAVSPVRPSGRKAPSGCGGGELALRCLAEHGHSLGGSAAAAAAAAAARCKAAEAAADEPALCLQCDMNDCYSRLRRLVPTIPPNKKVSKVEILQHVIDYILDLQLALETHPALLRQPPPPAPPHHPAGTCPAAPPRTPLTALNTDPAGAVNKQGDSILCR
mut p53 react: mutant p53 pathway reactivation; activation, % at 9.98 µM; SW480 PUMA-promoter luciferase; 28,000 tested, 1.5% active; in the data active = activation above about 52%; inconclusive = no clear call, values can overlap the other calls
NOMO-1 viab: STK33 inhibitor candidate reducing NOMO-1 cell viability. inhibition, % (concentration not given with the values). 37,000 tested, 7.5% active. NOMO-1 AML viability, CellTiter-Glo luminescence, 72 h; in the data active = inhibition above about 80%; inconclusive = no clear call, values can overlap the other calls
STK33 inh: human STK33 kinase inhibition. Q9BYT3. ADP-Glo luminescence, MBP substrate. inhibition, % at 12.5 µM. 27,000 tested, 0.44% active. AID 2322; in the data active = inhibition above about 20%; inconclusive = no clear call, values can overlap the other calls
* marks the source's active call; other numbers are inactive results; i = inactive; ? = inconclusive; . = no result given; + = active, no number.

SMILES	ID4 SMM	mut p53 react	NOMO-1 viab	STK33 inh
C/C=C/C/C=C/CCC(=O)[C@H]1O[C@H]1C(N)=O	i	29	114*	-1
Cc1noc(C)c1NC(=O)Nc1ccc2c(c1)CC(=O)N([C@@H](C)CO)C[C@H](C)[C@@H](CN(C)Cc1ccc3c(c1)OCO3)O2	.	.	-6	.
Cc1ccc(-c2cnc(-c3ccc(Br)cc3)o2)cc1	i	72*	.	.
CO[C@@H](CN(C)C(=O)C1CCOCC1)[C@@H](C)CN([C@@H](C)CO)S(=O)(=O)c1ccccc1	i	.	.	.
C[C@H]1CN([C@@H](C)CO)C(=O)c2cc(NC(=O)Nc3ccc(C(F)(F)F)cc3)ccc2O[C@@H]1CN(C)S(=O)(=O)c1ccc(Cl)cc1	.	.	121*	.
Cc1cccc(NC(c2ccccc2[N+](=O)[O-])c2ccc3ccc(C)nc3c2O)n1 (stereo unspecified)	i	-45	121*	-1
COc1cc(O)c2c(c1)O[C@H](c1ccc(O)cc1)[C@@H](O)C2=O	i	29	.	1
C[C@@H]1CN([C@@H](C)CO)C(=O)c2cc(NC(=O)CCCCCC(=O)Nc3ccccc3N)ccc2O[C@@H]1CN(C)Cc1ccc2c(c1)OCO2	.	.	95*	.
C[C@H]1CN([C@@H](C)CO)C(=O)Cc2cc(NC(=O)CCN3CCOCC3)ccc2O[C@H]1CN(C)CC1CC1	.	.	8	-3
CO[C@@H]1CN(C)C(=O)c2ccc(NC(C)=O)cc2OC[C@@H](C)N(CCc2ccccc2)C[C@H]1C	+	.	.	.
CC(C)NC(=O)Nc1ccc2c(c1)CC(=O)N([C@H](C)CO)C[C@H](C)[C@@H](CN(C)Cc1ccc(-c3ccccc3)cc1)O2	i	-7	.	.
C[C@@H]1CN([C@@H](C)CO)C(=O)c2cc(NS(=O)(=O)c3ccc(F)cc3)ccc2O[C@H]1CN(C)Cc1ccc(Oc2ccccc2)cc1	.	.	98*	0
CC1CCc2c(sc3nc(SC(C)C(=O)Nc4ccccc4)nc(N)c23)C1 (stereo unspecified)	i	118*	-8	3
Cc1ccc2oc(-c3cccc(NC(=O)COc4ccc(Cl)cc4)c3C)nc2c1	i	66*	41	3
C[C@@H]1CCCCO[C@@H](CN(C)Cc2ccc(C(=O)Nc3ccccc3N)cc2)[C@@H](C)CN([C@H](C)CO)C(=O)c2cc(NC(=O)c3ccccc3)ccc2O1	.	.	141*	.
CNC[C@@H]1Oc2ccc(NS(C)(=O)=O)cc2CC(=O)N([C@@H](C)CO)C[C@@H]1C	+	-4	-10	-1
C[C@H]1CN([C@@H](C)CO)C(=O)c2cc(NC(=O)Nc3ccc4c(c3)OCO4)ccc2O[C@@H]1CN(C)S(=O)(=O)c1ccccc1	.	.	29	1
CCOc1ccc(OCCSc2nc(C)cc(=O)[nH]2)cc1	i	34	.	.
C[C@H](CO)N1C[C@H](C)[C@H](CN(C)Cc2ccc(Oc3ccccc3)cc2)Oc2ccc(NS(=O)(=O)c3ccccc3)cc2CC1=O	.	.	96*	6
C[C@@H]1CN([C@H](C)CO)C(=O)c2cccc(NC(=O)Nc3ccccc3)c2O[C@H]1CN(C)S(=O)(=O)c1ccc(Cl)cc1	.	.	-12	.
Cc1ccc(S(=O)(=O)Nc2ccc3c(c2)CC(=O)N([C@@H](C)CO)C[C@@H](C)[C@@H](CN(C)CC2CCCCC2)O3)cc1	.	.	97*	2
C[C@@H]1CN([C@H](C)CO)C(=O)c2cccc(N(C)C)c2O[C@H]1CN(C)Cc1ccc(C(F)(F)F)cc1	.	.	81*	.
C[C@H]1CN([C@@H](C)CO)C(=O)Cc2cc(NS(=O)(=O)c3cccs3)ccc2O[C@H]1CN(C)Cc1ccc(-c2ccccc2)cc1	.	.	115*	10
C[C@H]1CN([C@@H](C)CO)C(=O)Cc2cc(NC(=O)Nc3ccccc3)ccc2O[C@H]1CN(C)Cc1ccc(Cl)c(Cl)c1	.	.	104*	4
C[C@@H]1CN([C@H](C)CO)C(=O)c2cccc(NC(=O)Nc3ccc4c(c3)OCO4)c2O[C@H]1CN(C)Cc1ccccc1	.	.	97*	.
SMILES	ID4 SMM	mut p53 react	NOMO-1 viab	STK33 inh
CC(C)C#Cc1cnc2c(c1)C(=O)N([C@@H](C)CO)C[C@H](C)[C@@H](CN(C)C(=O)c1cccc(F)c1)O2	i	.	.	.
CC(=O)Nc1ccc(NC(=O)CN(c2ccc(Cl)c(C(F)(F)F)c2)S(C)(=O)=O)cc1	i	-57	99*	5
Brc1cccc(Nc2ncnc3cc4nc[nH]c4cc23)c1	.	-7	27	6
C[C@H](CO)N1C[C@H](C)[C@H](CN(C)S(=O)(=O)c2cccs2)Oc2ccc(NC(=O)CCC(F)(F)F)cc2CC1=O	.	.	-3	3
C[C@@H]1CN([C@H](C)CO)C(=O)c2cccc(NC(=O)Nc3ccccc3)c2O[C@@H]1CN(C)C(=O)Nc1cccc2ccccc12	.	.	105*	.
C[C@@H]1CN([C@H](C)CO)C(=O)Cc2cc(NS(=O)(=O)c3ccc(F)cc3)ccc2O[C@@H]1CN(C)Cc1ccc(C(F)(F)F)cc1	.	.	111*	9
C[C@H]1CN([C@@H](C)CO)C(=O)c2cc(NS(=O)(=O)c3ccc(Cl)cc3)ccc2O[C@@H]1CN(C)Cc1ccc(-c2ccccc2)cc1	.	.	38	.
C[C@H](CO)N1C[C@H](C)[C@H](CN(C)Cc2ccc3c(c2)OCO3)Oc2ccc(NC(=O)Nc3ccc4c(c3)OCO4)cc2CC1=O	.	.	40	.
CSc1nc(C)nc(N/C=C(\C#N)S(=O)(=O)c2ccc(C)cc2)n1	.	.	24	.
C[C@@H]1CN([C@@H](C)CO)C(=O)c2cccc(NC(=O)Nc3ccc(F)cc3)c2O[C@@H]1CN(C)Cc1ccc2c(c1)OCO2	.	.	23	.
C[C@@H]1CCCCO[C@H](CN(C)CC2CCCCC2)[C@@H](C)CN([C@H](C)CO)C(=O)c2cc(NC(=O)c3ccncc3)ccc2O1	.	.	18	-1
CN(C)c1ccc2c(c1)[C@H]1C[C@@H](CC(=O)NCc3ccc(Cl)cc3)O[C@@H](CO)[C@H]1O2	i	.	.	.
C[C@@H]1CN([C@@H](C)CO)C(=O)c2cccc(NC(=O)Nc3ccccc3)c2O[C@@H]1CN(C)C(=O)Nc1cccc2ccccc12	.	.	106*	.
C[C@@H]1CN([C@H](C)CO)C(=O)Cc2cc(NC(=O)NC3CCCCC3)ccc2O[C@@H]1CN(C)Cc1ccc(Cl)c(Cl)c1	.	.	114*	-1
C[C@H](CO)N1C[C@H](C)[C@@H](CN(C)Cc2ccccc2)Oc2c(NC(=O)Nc3ccccc3)cccc2C1=O	.	.	103*	.
C[C@@H]1CN([C@H](C)CO)C(=O)c2cc(NC(=O)CCN3CCOCC3)ccc2O[C@@H]1CN(C)S(=O)(=O)c1cccs1	.	.	14	.
C[C@H](CO)N1C[C@H](C)[C@H](CN(C)Cc2ccc(C(=O)Nc3ccccc3N)cc2)Oc2ccc(NC(=O)C3CCCCC3)cc2CC1=O	.	.	141*	.
Cc1ccc(S(=O)(=O)N(C)C[C@H]2Oc3ccc(NC(=O)Nc4ccc(C(F)(F)F)cc4)cc3C(=O)N([C@@H](C)CO)C[C@H]2C)cc1	.	.	119*	5
C[C@H]1CN([C@@H](C)CO)C(=O)c2cccc(NC(=O)c3cnccn3)c2O[C@H]1CN(C)Cc1ccc(C(=O)Nc2ccccc2N)cc1	.	.	129*	.
C[C@H](CO)N1C[C@H](C)[C@H](CN(C)Cc2ccncc2)Oc2ccc(NC(=O)C3CC3)cc2C1=O	i	13	.	.
